From PubChem BioAssay
Sampled rows, rich in hits. Any-hit rate of the full collection: about 3.2%.
A3A deaminase = APOBEC3A ssDNA deaminase inhibitors, primary screen, selectivity assay for APOBEC3G inhibitor project, biochemical, FAM/TAMRA oligo cleavage fluorescence. DNA dC->dU-editing enzyme APOBEC-3A (Homo sapiens), P31941. recombinant A3A, FAM/TAMRA ssDNA deamination fluorescence. inhibition, % at 20 µM. 330,000 compounds, 0.41% hits;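 active = at least 40% inhibition at 20 µM here, with at most 30% in a related deaminase screen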
NTR1 ag = agonists of human NTR1, primary screen, imaging, U2OS cells, beta-arrestin-GFP, high content; NTR1-U2OS beta-arrestin-GFP spot imaging, agonist mode; Neurotensin receptor type 1 (Homo sapiens), P30989; 330,000 compounds, 0.17% hits; activation, % at 20 µM;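 active = activation at or above 40% of the spot to cytoplasm intensity ratio, with at least 20 cells analyzed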
APOBEC3G inh = APOBEC3G DNA deaminase inhibitors, primary screen, biochemical, fluorescence, single-stranded DNA substrate, uHTS. recombinant A3G, ssDNA deamination FAM/TAMRA fluorescence. inhibition, % at 20 µM. DNA dC->dU-editing enzyme APOBEC-3G (Homo sapiens), Q9HC16. 330,000 compounds, 0.28% hits;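 active = inhibition of at least 40% at 20 µM, with no more than 30% in the related APOBEC3A deaminase screen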
Target sequence (Q9HC16 whole entry, looked up): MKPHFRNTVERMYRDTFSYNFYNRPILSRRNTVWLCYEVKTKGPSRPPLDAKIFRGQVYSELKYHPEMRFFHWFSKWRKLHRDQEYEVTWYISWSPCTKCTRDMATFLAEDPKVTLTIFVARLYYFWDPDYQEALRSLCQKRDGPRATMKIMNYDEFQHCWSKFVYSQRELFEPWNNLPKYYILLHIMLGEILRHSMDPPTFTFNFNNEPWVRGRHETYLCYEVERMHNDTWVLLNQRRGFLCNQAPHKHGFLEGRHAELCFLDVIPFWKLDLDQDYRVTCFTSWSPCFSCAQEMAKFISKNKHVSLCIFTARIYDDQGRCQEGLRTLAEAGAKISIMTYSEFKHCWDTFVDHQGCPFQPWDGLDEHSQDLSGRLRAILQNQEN
AHR act = AHR activators, primary screen, cell-based, luminescence, luciferase reporter, human | Aryl hydrocarbon receptor (Homo sapiens), P35869 | AHR-responsive luciferase reporter cells | activation, % at 5 µM | 320,000 compounds, 2.5% hits | AID 2796, 2010; in the data active = activation above about 47%
A3G conf = APOBEC3G deaminase inhibitor retest, confirmation, biochemical, fluorescence, single-stranded DNA substrate, single concentration; shares compounds with APOBEC3G inh; recombinant A3G ssDNA deaminase, UDG/FAM-TAMRA fluorescence; inhibition, % at 20 µM; 890 compounds, 72% hits;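 active = inhibition reaching a set limit in any replicate at 20 µM, the limit being 80% of the first screen's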
UDG A3G counter = E. coli UDG inhibitors, confirmation, counter-screen for APOBEC3G inhibitor project, biochemical, single concentration, fluorescence, FAM/TAMRA oligo; shares compounds with APOBEC3G inh; UDG counterscreen; inhibition, % at 20 µM; 710 tested, under 10 active;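 active = compounds giving 40% or more inhibition at 20 µM in any one of the three replicates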;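 note: inhibitors lower the FAM signal released by uracil excision and alkaline cleavage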
Hits are given with their value; - = inactive; . = no result shown.

SMILES	A3A deaminase	NTR1 ag	APOBEC3G inh	AHR act	A3G conf	UDG A3G counter
Cc1ccc(N=Cc2cccc(O)c2O)c(C)c1	-	-	75	-	31	.
CC1(c2ccc(OC(F)F)cc2)NC(=O)N(/N=C/c2c(O)ccc3ccccc23)C1=O (configuration not stated)	-	-	-	-	.	.
CCOC(=O)N1CCC(NS(=O)(=O)c2ccc(NC(C)=O)c(Cl)c2)CC1	-	-	-	-	.	.
Cc1ccc(-c2n[nH]c3c2C(c2ccccc2)N(c2ccc(C(=O)O)cc2)C3=O)cc1 (configuration not stated)	-	-	74	-	-	-
CCOc1ncccc1C(=O)NCCc1ccc(Cl)cc1	-	-	-	-	.	.
COc1ccc(CNCc2ccc3ccccc3c2)c(OC)c1	-	-	-	-	.	.
CCN(CC)c1ccc(NC(=O)c2ccccc2)cc1S(=O)(=O)Nc1ccccc1OC	-	-	50	-	48	-
Cc1ccsc1/C=N/n1c(-c2ccccn2)n[nH]c1=S	-	-	60	51	63	-
CCN(CC)c1ccc(NC(=O)c2cccc(C)c2)cc1S(=O)(=O)Nc1ccccc1OC	-	-	49	-	54	-
COc1ccccc1/C=C/C=N/NC(=O)c1cc(-c2ccco2)[nH]n1	-	-	64	-	21	-
CN(C)S(=O)(=O)c1ccc(C(=O)NNC(=O)C2COc3ccccc3O2)cc1 (configuration not stated)	-	-	-	-	.	.
O=C(Nc1n[nH]c(=S)s1)c1ccco1	-	-	83	-	88	-
CC(=S)/C=C1\Sc2ccccc2N1C	-	-	-	-	.	.
Cc1c(Cl)cccc1NC(=O)Nc1ccccc1C(N)=O	-	-	-	-	.	.
CN(C(=O)c1ccccc1C(=O)OCC(=O)Nc1ccccc1)c1ccccc1	-	-	-	-	.	.
CCOc1ccc2nc(NC(=O)Cc3cccs3)sc2c1	-	-	-	-	.	.
O=C(Cc1ccccn1)c1ccc(Cl)cc1	-	-	-	-	.	.
Nn1c(C2COc3ccccc3O2)n[nH]c1=S (configuration not stated)	-	-	60	-	83	-
COC(=O)Cn1c2ccccc2c2nc3ccccc3nc21	-	-	-	.	.	.
C=C(C)C(=O)Nc1cccc(C2=NOC3(C2)C[C@H](C(N)=O)N(C(=O)COc2ccc(Cl)cc2)C3)c1 (some centres not stated)	-	-	88	-	91	-
COC(=O)CCCC1=CC2=C(c3ccccc3)C(=O)C(C)(OC(=O)C3CCCC3)C(=O)C2=CN1CCc1c[nH]c2ccccc12 (configuration not stated)	-	-	-	-	.	.
O=C(Nc1ccnc(-c2ccncc2)n1)c1ccc(Cl)cc1	-	-	-	-	.	.
N#CCCN(C(=O)CSc1nc2ccccc2c(=O)[nH]1)c1ccc(F)cc1	-	-	-	-	.	.
Cn1c(CSc2nc3ccccc3s2)n[nH]c1=S	-	-	48	-	58	-
COc1cc(/C=C/C(=O)c2ccc(C)c([N+](=O)[O-])c2)cc(OC)c1O	-	-	-	-	.	.
